# Measured values published in PMC7862700, “An all-to-all approach to the identification of sequence-specific readers for epigenetic DNA modifications on cytosine”.
# How the values were obtained:
# Test in all cases: DAPPL (digital affinity profiling via proximity ligation, sequencing); 10 mM Tris-HCl pH 7.5, 50 mM NaCl, 1 mM DTT, 4% glycerol, room temperature, 30 min; GST-TFs on glutathione beads, 16-mer random dsDNA library, 0.1% formaldehyde crosslink after washing; high values mean tight binding
# FLI1 = target: T1, FLI1 (Homo sapiens, UniProt Q01543 1-452); settings: protein: recombinant; tags: N-terminal GST; dsDNA, one strand shown
# T1 sequence: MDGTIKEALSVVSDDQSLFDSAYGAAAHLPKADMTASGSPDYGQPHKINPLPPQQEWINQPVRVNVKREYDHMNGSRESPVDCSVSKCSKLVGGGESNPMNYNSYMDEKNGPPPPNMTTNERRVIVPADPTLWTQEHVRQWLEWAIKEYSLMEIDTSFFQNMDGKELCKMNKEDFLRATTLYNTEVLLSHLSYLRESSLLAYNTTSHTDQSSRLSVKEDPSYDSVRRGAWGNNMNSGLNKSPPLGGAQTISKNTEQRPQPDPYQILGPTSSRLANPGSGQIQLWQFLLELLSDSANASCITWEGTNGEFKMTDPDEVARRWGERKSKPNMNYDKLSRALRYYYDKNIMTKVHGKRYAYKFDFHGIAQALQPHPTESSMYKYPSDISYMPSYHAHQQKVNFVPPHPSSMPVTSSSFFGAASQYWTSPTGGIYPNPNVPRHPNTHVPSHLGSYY
# In short: (§1)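 Beads coated with glutathione captured GST-fused human transcription factors that had been expressed in yeast, and the factors were then given DNA barcodes and pooled with a tag-only sample. The pools were incubated with 200 nmole of a random double-stranded 16-mer DNA library in Tris/NaCl/DTT/glycerol buffer for 30 min at room temperature, washed, crosslinked with 0.1% formaldehyde and proximity-ligated with BsaI/T4 ligase at 37 °C for 1 h. PCR amplification and Illumina NextSeq500 sequencing came last. Binding signal is each hexamer's read frequency for a factor divided by its frequency for the tag-only sample.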
# ELK1 = target: T2, ELK1 (Homo sapiens, UniProt P19419 1-428); settings: protein: recombinant; tags: N-terminal GST; dsDNA, one strand shown
# T2 sequence: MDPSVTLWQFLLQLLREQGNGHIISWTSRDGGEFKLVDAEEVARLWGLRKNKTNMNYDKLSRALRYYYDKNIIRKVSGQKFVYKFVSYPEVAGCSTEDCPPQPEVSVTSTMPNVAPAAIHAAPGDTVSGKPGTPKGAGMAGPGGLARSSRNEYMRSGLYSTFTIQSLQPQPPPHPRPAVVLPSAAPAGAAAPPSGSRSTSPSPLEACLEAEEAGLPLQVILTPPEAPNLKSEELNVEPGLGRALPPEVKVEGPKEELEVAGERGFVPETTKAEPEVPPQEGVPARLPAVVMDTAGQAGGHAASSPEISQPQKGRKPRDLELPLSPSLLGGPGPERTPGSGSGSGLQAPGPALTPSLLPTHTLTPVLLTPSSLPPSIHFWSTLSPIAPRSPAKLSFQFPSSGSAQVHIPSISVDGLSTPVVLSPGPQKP
# In short: as §1
# GABPA = target: T3, GABPA (Homo sapiens, UniProt Q06546 1-454); settings: protein: recombinant; tags: N-terminal GST; dsDNA, one strand shown
# T3 sequence: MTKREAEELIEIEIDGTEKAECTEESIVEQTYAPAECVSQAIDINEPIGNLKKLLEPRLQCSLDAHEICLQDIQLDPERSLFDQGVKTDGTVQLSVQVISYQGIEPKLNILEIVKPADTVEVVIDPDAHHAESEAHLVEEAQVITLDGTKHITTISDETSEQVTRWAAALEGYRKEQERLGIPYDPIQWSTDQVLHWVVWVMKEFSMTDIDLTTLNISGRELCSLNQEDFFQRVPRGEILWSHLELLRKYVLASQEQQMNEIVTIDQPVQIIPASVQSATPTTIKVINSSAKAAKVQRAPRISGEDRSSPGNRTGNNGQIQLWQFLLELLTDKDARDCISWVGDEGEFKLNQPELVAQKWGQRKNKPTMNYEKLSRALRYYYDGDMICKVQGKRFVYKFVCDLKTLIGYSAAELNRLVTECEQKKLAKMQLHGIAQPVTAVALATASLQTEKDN
# In short: as §1
# ERG = target: T4, ERG (Homo sapiens, UniProt P11308 1-479); settings: protein: recombinant; tags: N-terminal GST; dsDNA, one strand shown
# T4 sequence: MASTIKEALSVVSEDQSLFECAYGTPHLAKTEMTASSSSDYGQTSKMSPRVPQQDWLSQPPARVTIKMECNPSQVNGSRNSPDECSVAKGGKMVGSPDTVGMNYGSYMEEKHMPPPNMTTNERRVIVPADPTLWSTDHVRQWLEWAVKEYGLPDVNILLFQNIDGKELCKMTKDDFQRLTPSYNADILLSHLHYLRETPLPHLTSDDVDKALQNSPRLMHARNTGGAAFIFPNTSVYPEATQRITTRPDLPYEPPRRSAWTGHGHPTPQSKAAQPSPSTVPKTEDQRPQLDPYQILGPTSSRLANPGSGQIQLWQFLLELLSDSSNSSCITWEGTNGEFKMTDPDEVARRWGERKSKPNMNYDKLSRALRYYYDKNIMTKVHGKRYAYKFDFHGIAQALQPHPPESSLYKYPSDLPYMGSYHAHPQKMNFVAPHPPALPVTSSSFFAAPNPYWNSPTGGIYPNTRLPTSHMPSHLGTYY
# In short: as §1
# ELF1 = ELF1 (Homo sapiens, UniProt P32519 1-619); settings: protein: recombinant; tags: N-terminal GST; dsDNA, one strand shown
# In short: as §1
# EHF = target: T5, EHF (Homo sapiens, UniProt Q9NZC4 1-300); settings: protein: recombinant; tags: N-terminal GST; dsDNA, one strand shown
# T5 sequence: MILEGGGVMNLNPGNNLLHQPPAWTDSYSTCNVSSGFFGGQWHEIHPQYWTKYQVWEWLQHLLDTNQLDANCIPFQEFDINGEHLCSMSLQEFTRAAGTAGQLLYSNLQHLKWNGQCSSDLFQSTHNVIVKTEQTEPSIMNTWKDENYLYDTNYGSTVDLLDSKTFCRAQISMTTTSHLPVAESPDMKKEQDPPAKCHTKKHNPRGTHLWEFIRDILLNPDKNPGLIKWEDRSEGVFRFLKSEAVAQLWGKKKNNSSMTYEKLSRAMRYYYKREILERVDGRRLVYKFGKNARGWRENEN
# In short: as §1
# SPI1 = SPI1 (Homo sapiens, UniProt P17947 1-270); settings: protein: recombinant; tags: N-terminal GST; dsDNA, one strand shown
# In short: as §1
# SPIB = SPIB (Homo sapiens, UniProt Q01892 1-262); settings: protein: recombinant; tags: N-terminal GST; dsDNA, one strand shown
# In short: as §1
# FEV = target: T6, FEV (Homo sapiens, UniProt Q99581 1-238); settings: protein: recombinant; tags: N-terminal GST; dsDNA, one strand shown
# T6 sequence: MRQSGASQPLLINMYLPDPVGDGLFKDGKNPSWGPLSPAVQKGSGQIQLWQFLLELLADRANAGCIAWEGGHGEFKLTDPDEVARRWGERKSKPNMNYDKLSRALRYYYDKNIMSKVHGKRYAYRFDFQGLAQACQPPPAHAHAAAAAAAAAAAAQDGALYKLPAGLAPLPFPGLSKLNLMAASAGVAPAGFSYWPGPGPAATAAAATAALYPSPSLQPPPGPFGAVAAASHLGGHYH
# In short: as §1
# ETV5 = ETV5 (Homo sapiens, UniProt P41161 1-510); settings: protein: recombinant; tags: N-terminal GST; dsDNA, one strand shown
# In short: as §1
# HSF1 = HSF1 (Homo sapiens, UniProt Q00613 1-529); settings: protein: recombinant; tags: N-terminal GST; chain copies: 3; dsDNA, one strand shown
# In short: as §1
# SPIC = target: T7, SPIC (Homo sapiens, UniProt Q8N5J4 1-248); settings: protein: recombinant; tags: N-terminal GST; dsDNA, one strand shown
# T7 sequence: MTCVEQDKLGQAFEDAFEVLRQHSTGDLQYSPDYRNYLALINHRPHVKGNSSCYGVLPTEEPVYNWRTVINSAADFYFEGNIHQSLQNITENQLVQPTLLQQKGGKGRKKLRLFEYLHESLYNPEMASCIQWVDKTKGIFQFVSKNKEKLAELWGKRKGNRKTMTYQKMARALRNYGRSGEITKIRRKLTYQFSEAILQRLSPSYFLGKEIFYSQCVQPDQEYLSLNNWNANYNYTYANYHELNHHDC
# In short: as §1
# ELF4 = ELF4 (Homo sapiens, UniProt Q99607 1-663); settings: protein: recombinant; tags: N-terminal GST; dsDNA, one strand shown
# In short: as §1
# ELK4 = target: T8, ELK4 (Homo sapiens, UniProt P28324-2 1-405); settings: protein: recombinant; tags: N-terminal GST; dsDNA, one strand shown
# T8 sequence: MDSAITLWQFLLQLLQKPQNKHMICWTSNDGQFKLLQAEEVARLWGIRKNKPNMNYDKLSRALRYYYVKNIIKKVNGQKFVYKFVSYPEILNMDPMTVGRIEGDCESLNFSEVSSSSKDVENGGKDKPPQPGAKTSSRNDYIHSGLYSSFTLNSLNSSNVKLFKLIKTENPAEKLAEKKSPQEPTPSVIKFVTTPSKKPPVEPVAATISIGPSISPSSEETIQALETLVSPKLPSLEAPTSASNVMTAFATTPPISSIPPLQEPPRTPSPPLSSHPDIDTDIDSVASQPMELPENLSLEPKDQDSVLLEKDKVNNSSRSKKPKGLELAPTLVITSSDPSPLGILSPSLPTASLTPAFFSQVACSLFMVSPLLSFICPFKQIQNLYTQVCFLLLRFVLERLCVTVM
# In short: as §1
# ETV2 = target: T9, ETV2 (Homo sapiens, UniProt O00321 1-342); settings: protein: recombinant; tags: N-terminal GST; dsDNA, one strand shown
# T9 sequence: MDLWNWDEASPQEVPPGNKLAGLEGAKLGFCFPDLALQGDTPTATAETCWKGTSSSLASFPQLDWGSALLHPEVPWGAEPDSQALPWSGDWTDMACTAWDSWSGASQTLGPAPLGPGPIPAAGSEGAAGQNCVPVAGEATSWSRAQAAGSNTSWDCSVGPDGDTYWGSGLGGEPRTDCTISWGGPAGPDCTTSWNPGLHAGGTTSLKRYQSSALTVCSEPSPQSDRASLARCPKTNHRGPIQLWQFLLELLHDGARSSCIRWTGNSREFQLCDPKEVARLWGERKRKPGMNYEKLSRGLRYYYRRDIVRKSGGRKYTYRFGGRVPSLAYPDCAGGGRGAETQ
# In short: as §1
# ELF3 = target: T10, ELF3 (Homo sapiens, UniProt P78545 1-371); settings: protein: recombinant; tags: N-terminal GST; dsDNA, one strand shown
# T10 sequence: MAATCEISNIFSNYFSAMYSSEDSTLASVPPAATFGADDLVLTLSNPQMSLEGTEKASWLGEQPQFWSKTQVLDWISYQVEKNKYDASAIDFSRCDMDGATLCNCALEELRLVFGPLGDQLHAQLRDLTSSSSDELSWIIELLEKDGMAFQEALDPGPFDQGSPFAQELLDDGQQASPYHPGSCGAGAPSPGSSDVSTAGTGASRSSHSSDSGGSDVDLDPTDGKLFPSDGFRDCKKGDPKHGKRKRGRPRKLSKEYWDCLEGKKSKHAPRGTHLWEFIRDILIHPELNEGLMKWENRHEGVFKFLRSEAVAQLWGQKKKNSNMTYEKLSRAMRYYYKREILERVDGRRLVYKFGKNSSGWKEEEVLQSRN
# In short: as §1
# CRX = CRX (Homo sapiens, UniProt O43186 1-299); settings: protein: recombinant; tags: N-terminal GST; dsDNA, one strand shown
# In short: as §1
# ETV1 = ETV1 (Homo sapiens, UniProt P50549 1-477); settings: protein: recombinant; tags: N-terminal GST; dsDNA, one strand shown
# In short: as §1
# Sequence of ELF4 (Q99607 whole entry): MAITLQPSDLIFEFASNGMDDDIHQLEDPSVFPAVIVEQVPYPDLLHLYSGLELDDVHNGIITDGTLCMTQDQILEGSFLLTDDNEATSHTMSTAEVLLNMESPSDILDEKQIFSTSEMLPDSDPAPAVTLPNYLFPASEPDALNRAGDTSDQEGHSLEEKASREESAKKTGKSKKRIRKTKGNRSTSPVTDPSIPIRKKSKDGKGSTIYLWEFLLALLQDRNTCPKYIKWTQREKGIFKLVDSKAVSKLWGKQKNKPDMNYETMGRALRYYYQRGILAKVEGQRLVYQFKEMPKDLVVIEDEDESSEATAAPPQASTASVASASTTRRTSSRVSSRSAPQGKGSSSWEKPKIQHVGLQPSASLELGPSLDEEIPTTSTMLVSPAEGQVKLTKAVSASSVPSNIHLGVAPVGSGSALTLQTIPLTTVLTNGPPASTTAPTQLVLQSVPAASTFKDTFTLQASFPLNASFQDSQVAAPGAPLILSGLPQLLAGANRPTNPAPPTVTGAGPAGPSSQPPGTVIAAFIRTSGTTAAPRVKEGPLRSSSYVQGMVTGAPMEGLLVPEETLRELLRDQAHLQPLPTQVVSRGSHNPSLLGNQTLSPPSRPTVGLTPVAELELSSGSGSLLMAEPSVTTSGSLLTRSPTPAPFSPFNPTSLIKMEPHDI
# Sequence of ETV5 (P41161 whole entry): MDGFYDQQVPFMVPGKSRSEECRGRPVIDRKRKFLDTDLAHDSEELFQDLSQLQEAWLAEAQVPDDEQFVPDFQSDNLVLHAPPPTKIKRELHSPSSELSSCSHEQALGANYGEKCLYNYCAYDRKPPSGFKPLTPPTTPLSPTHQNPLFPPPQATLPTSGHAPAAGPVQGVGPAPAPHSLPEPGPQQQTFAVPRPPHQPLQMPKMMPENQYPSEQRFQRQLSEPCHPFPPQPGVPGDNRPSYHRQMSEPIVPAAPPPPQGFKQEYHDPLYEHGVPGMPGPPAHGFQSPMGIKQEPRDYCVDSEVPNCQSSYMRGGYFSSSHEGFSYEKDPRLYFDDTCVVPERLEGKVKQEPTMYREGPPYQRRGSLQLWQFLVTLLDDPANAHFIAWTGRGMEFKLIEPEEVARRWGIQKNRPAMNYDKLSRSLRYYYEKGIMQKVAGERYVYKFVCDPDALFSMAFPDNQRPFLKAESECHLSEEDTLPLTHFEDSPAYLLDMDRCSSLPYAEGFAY
# Sequence of CRX (O43186 whole entry): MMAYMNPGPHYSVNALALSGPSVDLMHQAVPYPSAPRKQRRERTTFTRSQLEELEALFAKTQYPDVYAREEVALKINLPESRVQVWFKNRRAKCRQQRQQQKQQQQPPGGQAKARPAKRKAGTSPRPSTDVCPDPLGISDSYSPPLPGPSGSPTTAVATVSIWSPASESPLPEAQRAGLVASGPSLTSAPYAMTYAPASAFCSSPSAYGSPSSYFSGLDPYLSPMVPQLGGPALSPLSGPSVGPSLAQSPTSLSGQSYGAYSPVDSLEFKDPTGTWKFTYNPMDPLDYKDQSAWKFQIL
# Sequence of HSF1 (Q00613 whole entry): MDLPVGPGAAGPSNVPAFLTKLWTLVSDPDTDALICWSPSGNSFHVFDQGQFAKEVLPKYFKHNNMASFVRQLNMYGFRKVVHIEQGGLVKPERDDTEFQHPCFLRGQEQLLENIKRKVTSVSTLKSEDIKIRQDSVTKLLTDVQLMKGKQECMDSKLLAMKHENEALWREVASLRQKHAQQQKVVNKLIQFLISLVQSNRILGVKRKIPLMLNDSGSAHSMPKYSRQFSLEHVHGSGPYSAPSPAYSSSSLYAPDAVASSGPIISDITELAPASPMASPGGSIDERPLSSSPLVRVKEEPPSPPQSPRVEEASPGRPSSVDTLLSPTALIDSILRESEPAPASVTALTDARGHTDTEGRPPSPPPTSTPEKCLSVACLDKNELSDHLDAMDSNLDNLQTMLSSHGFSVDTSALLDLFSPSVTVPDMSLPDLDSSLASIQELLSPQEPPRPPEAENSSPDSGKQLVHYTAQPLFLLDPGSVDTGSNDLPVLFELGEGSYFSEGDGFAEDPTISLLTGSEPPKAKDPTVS
# Sequence of ELF1 (P32519 whole entry): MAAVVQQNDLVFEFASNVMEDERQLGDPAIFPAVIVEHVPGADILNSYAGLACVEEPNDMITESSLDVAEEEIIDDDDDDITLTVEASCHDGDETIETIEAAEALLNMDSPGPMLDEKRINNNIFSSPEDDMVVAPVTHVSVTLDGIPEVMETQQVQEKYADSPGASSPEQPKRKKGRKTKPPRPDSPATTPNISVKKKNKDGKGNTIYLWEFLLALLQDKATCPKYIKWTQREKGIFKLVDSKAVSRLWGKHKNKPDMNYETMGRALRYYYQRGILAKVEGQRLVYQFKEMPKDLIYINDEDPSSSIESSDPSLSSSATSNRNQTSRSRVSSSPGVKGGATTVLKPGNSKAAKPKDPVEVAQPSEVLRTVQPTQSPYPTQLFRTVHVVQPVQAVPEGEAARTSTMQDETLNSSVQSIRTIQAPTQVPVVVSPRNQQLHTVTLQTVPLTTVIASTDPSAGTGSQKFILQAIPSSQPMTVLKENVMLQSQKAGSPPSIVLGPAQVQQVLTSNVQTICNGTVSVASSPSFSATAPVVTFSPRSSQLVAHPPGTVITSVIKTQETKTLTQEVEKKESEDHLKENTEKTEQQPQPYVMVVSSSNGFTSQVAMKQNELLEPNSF
# Sequence of SPIB (Q01892 whole entry): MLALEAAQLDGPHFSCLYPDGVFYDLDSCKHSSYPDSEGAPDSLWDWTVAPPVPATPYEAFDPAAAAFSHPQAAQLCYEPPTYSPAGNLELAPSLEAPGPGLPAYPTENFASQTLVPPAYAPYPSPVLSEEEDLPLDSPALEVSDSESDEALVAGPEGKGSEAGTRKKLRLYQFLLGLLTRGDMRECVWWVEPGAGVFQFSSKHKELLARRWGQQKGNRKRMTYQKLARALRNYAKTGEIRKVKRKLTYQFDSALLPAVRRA
# Sequence of ETV1 (P50549 whole entry): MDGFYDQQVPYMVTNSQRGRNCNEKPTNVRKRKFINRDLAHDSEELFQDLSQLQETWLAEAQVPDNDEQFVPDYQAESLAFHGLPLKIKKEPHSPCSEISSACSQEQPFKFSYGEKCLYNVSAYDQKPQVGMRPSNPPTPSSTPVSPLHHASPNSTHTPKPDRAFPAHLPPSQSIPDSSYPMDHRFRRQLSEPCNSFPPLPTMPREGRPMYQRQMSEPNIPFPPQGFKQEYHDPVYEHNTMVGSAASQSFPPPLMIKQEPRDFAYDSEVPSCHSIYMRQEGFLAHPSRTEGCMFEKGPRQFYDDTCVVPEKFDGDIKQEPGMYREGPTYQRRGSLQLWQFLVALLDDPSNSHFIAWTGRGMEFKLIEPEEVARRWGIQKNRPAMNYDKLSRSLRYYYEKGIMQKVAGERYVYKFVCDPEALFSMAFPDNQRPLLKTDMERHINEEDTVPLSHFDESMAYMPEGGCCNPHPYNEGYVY
sequence,measurement,setting,value
CCGAGC,binding signal,FLI1,"1.17 fold enrichment (6-mer frequency, TF over GST control)"
same,binding signal,ELK1,"1.25 fold enrichment (6-mer frequency, TF over GST control)"
same,binding signal,GABPA,"1.2 fold enrichment (6-mer frequency, TF over GST control)"
same,binding signal,ERG,"1.11 fold enrichment (6-mer frequency, TF over GST control)"
same,binding signal,ELF1,"1.15 fold enrichment (6-mer frequency, TF over GST control)"
same,binding signal,EHF,"1.12 fold enrichment (6-mer frequency, TF over GST control)"
same,binding signal,SPI1,"1.12 fold enrichment (6-mer frequency, TF over GST control)"
same,binding signal,SPIB,"1.19 fold enrichment (6-mer frequency, TF over GST control)"
same,binding signal,FEV,"1.18 fold enrichment (6-mer frequency, TF over GST control)"
same,binding signal,ETV5,"1.14 fold enrichment (6-mer frequency, TF over GST control)"
same,binding signal,HSF1,"1.13 fold enrichment (6-mer frequency, TF over GST control)"
same,binding signal,SPIC,"1.26 fold enrichment (6-mer frequency, TF over GST control)"
same,binding signal,ELF4,"1.09 fold enrichment (6-mer frequency, TF over GST control)"
same,binding signal,ELK4,"1.09 fold enrichment (6-mer frequency, TF over GST control)"
same,binding signal,ETV2,"1.35 fold enrichment (6-mer frequency, TF over GST control)"
same,binding signal,ELF3,"1.23 fold enrichment (6-mer frequency, TF over GST control)"
same,binding signal,CRX,"1.01 fold enrichment (6-mer frequency, TF over GST control)"
same,binding signal,ETV1,"1.02 fold enrichment (6-mer frequency, TF over GST control)"
